Records with an inconclusive call do not appear. Activity calls are given as the source filed them. How the source made its calls: active means hit-call score of the fitted dose curve at least 0.9, where 1 is the maximum; inconclusive means response in the unintended direction; inactive means score below 0.9.
How the values were obtained:
[1] = TOX21_p53_BLA_p2_viability: Viability Assessment in the Tox21 HCT-116 p53 Agonism Beta-lactamase Assay, Phase 2 (AID 2283591);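 further: compound exposure lasted 16 h at 37 °C; actives lower the ATP signal meaning cytotoxicity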
Summary of the method: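 HCT-116 p53-bla cells (4000/well) rested 5 h at 37C, then received compounds in DMSO (217-fold dilution) for 16 h at 37C, 5% CO2. After the CCF4 read, CellTiter-Glo was added; ATP luminescence was read after 30 min at room temperature.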

[2] = molecular target: Cellular tumor antigen p53 (Homo sapiens) (UniProt P04637); assay: TOX21_p53_BLA_p2_ratio: Tox21 HCT-116 p53 Agonism Beta-lactamase Assay, Ratio, Phase 2 (AID 2283592)
Chain of Cellular tumor antigen p53 (Homo sapiens) (P04637 whole entry, looked up): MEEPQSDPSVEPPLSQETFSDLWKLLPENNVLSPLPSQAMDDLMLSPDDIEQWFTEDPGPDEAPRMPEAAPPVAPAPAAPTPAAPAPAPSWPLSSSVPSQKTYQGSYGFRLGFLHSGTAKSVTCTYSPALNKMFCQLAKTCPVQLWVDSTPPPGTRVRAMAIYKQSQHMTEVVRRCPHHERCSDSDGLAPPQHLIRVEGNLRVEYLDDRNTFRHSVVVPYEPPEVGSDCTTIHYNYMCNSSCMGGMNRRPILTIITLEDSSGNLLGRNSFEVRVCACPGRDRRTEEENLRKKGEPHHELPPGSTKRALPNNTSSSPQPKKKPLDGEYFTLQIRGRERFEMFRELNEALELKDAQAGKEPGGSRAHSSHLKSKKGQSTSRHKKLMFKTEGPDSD
Summary of the method: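 Plated HCT116 p53-bla cells (4000/well) received compound after 5 h, then 16 h at 37C/5% CO2. CCF4-AM added, 2 h RT. Ratio of 460 to 530 nm emission taken as the p53 reporter signal.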

[3] = TOX21_p53_BLA_p3_viability: Viability Assessment in the Tox21 HCT-116 p53 Agonism Beta-lactamase Assay, Phase 3 (AID 2283593);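 further: cells exposed to compound for 16 h before reading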
Summary of the method: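 HCT-116 cells (4000/well) rested 5 h at 37C, then got DMSO compounds by pin tool (217-fold dilution) for 16 h at 37C, 5% CO2. After the bla read, CellTiter-Glo was added and luminescence read at 30 min, room temperature.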

[4] = molecular target: Cellular tumor antigen p53 (Homo sapiens) (UniProt P04637); assay: TOX21_p53_BLA_p3_ratio: Tox21 HCT-116 p53 Agonism Beta-lactamase Assay, Ratio, Phase 3 (AID 2283596)
Summary of the method: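 Cells were seeded at 4000/well, rested 5 h at 37C, then dosed with DMSO compound solutions (217-fold dilution) for 16 h. CCF4-AM substrate was loaded for 2 h at room temperature, and the 460/530 nm emission ratio was fitted for gain of signal versus DMSO.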

[5] = TOX21_p53_BLA_p4_viability: Viability Assessment in the Tox21 HCT-116 p53 Agonism Beta-lactamase Assay, Phase 4 (AID 2283597);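 further: hits lower the luminescence signal meaning cytotoxicity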
Summary of the method: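 Readout: ATP luminescence (CellTiter-Glo), measured 30 min after reagent addition at RT. The reagent followed a 2 h CCF4-AM incubation, and the cells had been exposed to compound for 16 h at 37C.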

[6] = molecular target: Cellular tumor antigen p53 (Homo sapiens) (UniProt P04637); assay: TOX21_p53_BLA_p5_ratio: Tox21 HCT-116 p53 Agonism Beta-lactamase Assay, Ratio, Phase 5 (AID 2283599)
Summary of the method: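 HCT-116 cells carrying a p53-inducible beta-lactamase reporter were seeded at 4000 cells/well and dosed after 5 h with compound in DMSO (217-fold dilution). After 16 h at 37C, CCF4-AM substrate was added for 2 h, and the 460/530 nm emission ratio was scored as gain-of-signal versus DMSO.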

[7] = TOX21_p53_BLA_p5_viability: Viability Assessment in the Tox21 HCT-116 p53 Agonism Beta-lactamase Assay, Phase 5 (AID 2283600)
Summary of the method: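 Workflow: seed 4000 cells per well, wait 5 h, add compounds (DMSO, 217-fold dilution), incubate 16 h, load CCF4-AM 2 h, add CellTiter-Glo, read luminescence after 30 min.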

[8] = molecular target: Cellular tumor antigen p53 (Homo sapiens) (UniProt P04637); assay: TOX21_p53_BLA_p4_ratio: Tox21 HCT-116 p53 Agonism Beta-lactamase Assay, Ratio, Phase 4 (AID 2283601)
Summary of the method: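 HCT116 cells carrying an inducible beta-lactamase reporter were plated at 4000 cells/well, rested 5 h, then exposed to compounds in DMSO (217-fold dilution) for 16 h at 37C. CCF4-AM substrate was loaded 2 h at room temperature; 460/530 nm emission ratio scored gain-of-signal versus DMSO.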

Row | SMILES | AC50 [1] | outcome [2] | AC50 [3] | outcome [4] | AC50 [5] | AC50 [6] | AC50 [7] | outcome [8] | outcome [1] | outcome [3] | outcome [5] | outcome [6] | outcome [7] | AC50 [2] | AC50 [4] | AC50 [8]
1 | Cc1c(C(=O)NN2CCCCC2)nn(-c2ccc(Cl)cc2Cl)c1-c1ccc(Cl)cc1 | 28.3 µM (active) | inactive | 23 µM (active) | inactive | 21.4 µM (active) | 37.8 µM (active) | 23 µM (active) | inactive | – | – | – | – | – | – | – | –
2 | NC(=O)Nc1ccc(Cl)c(Cl)c1 | – | inactive | – | inactive | – | – | – | inactive | inactive | inactive | inactive | inactive | inactive | – | – | –
3 | CC[C@@H](C(=O)[C@@H](C)[C@@H](O)[C@H](C)CCc1ccc(C)c(O)c1C(=O)O)[C@H]1O[C@](CC)([C@H]2CC[C@](O)(CC)[C@H](C)O2)C[C@@H]1C | 23 µM (active) | – | 23 µM (active) | – | 31.1 µM (active) | 36.2 µM (active) | 31.4 µM (active) | – | – | – | – | – | – | 17.2 µM (active) | 30.3 µM (active) | 14.6 µM (active)
4 | O=C(Nc1ccc(Br)cc1)c1cc(Br)c(Br)s1 | 23 µM (active) | inactive | 32.2 µM (active) | – | 19.5 µM (active) | 19.9 µM (active) | – | inactive | – | – | – | – | inactive | – | 18.8 µM (active) | –
5 | c1cc(OCC2CO2)cc(OCC2CO2)c1 (stereo not drawn) | – | – | 70.3 µM (active) | – | – | 14.3 µM (active) | – | – | inactive | – | inactive | – | inactive | 14.3 µM (active) | 20.4 µM (active) | 63.2 µM (active)
6 | COc1c(C)c2c(c(O)c1C/C=C(\C)CCC(=O)O)C(=O)OC2 | – | – | – | – | 0.224 µM (active) | 0.127 µM (active) | – | – | inactive | inactive | – | – | inactive | 0.0608 µM (active) | 0.102 µM (active) | 0.091 µM (active)
7 | Cc1nnc(NS(=O)(=O)c2ccc(N)cc2)s1 | – | inactive | – | inactive | – | – | – | inactive | inactive | inactive | inactive | inactive | inactive | – | – | –
8 | O=C1NCN(c2ccccc2)C12CCN(CCCC(c1ccc(F)cc1)c1ccc(F)cc1)CC2 | 37.3 µM (active) | – | 35.9 µM (active) | – | 23 µM (active) | 45 µM (active) | 35.1 µM (active) | – | – | – | – | – | – | 39.1 µM (active) | 42.2 µM (active) | 26.7 µM (active)
9 | CC[C@@H](CO)NCCN[C@@H](CC)CO | – | inactive | – | inactive | – | – | – | inactive | inactive | inactive | inactive | inactive | inactive | – | – | –
10 | CC1=C(/C=C/C(C)=C/C=C/C(C)=C/C=O)C(C)(C)CCC1 | 28.7 µM (active) | inactive | 36.6 µM (active) | – | 67 µM (active) | 49.1 µM (active) | 34.9 µM (active) | – | – | – | – | – | – | – | 66.6 µM (active) | 85.6 µM (active)
11 | OCCN1CCN(CC/C=C2/c3ccccc3Sc3ccc(C(F)(F)F)cc32)CC1 | – | inactive | – | inactive | 36.3 µM (active) | – | – | inactive | inactive | inactive | – | inactive | inactive | – | – | –
12 | CCCCCCCCCCCCOCCOCCOCCOCCOCCOCCOCCOCCOCCO | 31.5 µM (active) | – | 27 µM (active) | – | 20 µM (active) | 36.9 µM (active) | 23 µM (active) | – | – | – | – | – | – | 13.5 µM (active) | 19.7 µM (active) | 37.7 µM (active)
13 | Cn1c(O)c(N=NC(N)=S)c2ccccc21 | – | inactive | – | inactive | – | – | – | inactive | inactive | inactive | inactive | inactive | inactive | – | – | –
14 | CC(=O)c1cccc([N+](=O)[O-])c1 | – | inactive | – | inactive | – | – | – | inactive | inactive | inactive | inactive | inactive | inactive | – | – | –
15 | Oc1c(Cl)cc(Cl)c2cccnc12 | – | – | – | – | 7.77 µM (active) | 7.4 µM (active) | – | – | inactive | inactive | – | – | inactive | 7.4 µM (active) | 7.23 µM (active) | 6.25 µM (active)
16 | CC[C@@]1([C@@H]2O[C@@H]([C@H]3O[C@@](O)(CO)[C@H](C)C[C@@H]3C)C[C@@H]2C)CC[C@H]([C@]2(C)CC[C@]3(C[C@H](O)[C@@H](C)[C@@H]([C@@H](C)[C@@H](OC)[C@H](C)C(=O)O)O3)O2)O1 (stereo in doubt) | – | inactive | – | inactive | – | – | – | inactive | inactive | inactive | inactive | inactive | inactive | – | – | –
17 | CC1(COc2ccc(CC3SC(=O)NC3=O)cc2)CCCCC1 (stereo not drawn) | 28.8 µM (active) | – | 35.1 µM (active) | – | 18.6 µM (active) | 27.6 µM (active) | 21.6 µM (active) | – | – | – | – | – | – | 36.7 µM (active) | 27.1 µM (active) | 34.7 µM (active)
18 | Clc1cc(Cl)c(OCC#CI)cc1Cl | – | – | – | inactive | 23 µM (active) | 39.7 µM (active) | – | inactive | inactive | inactive | – | – | inactive | 33.7 µM (active) | – | –
19 | Clc1ccc(C(Cn2ccnc2)OCc2c(Cl)cccc2Cl)c(Cl)c1 (stereo not drawn) | – | – | – | – | – | – | – | – | inactive | inactive | inactive | inactive | inactive | 17.7 µM (active) | 17.9 µM (active) | 16.7 µM (active)
20 | NC(=O)NS(=O)(=O)c1ccc(N)cc1 | – | inactive | – | inactive | – | – | – | inactive | inactive | inactive | inactive | inactive | inactive | – | – | –
21 | O=C(O)c1cc(=O)[nH]c(=O)[nH]1 | – | inactive | – | inactive | – | – | – | inactive | inactive | inactive | inactive | inactive | inactive | – | – | –
